Experimental data: PubChem BioAssay (NCI)
The panel holds about 79,000 compounds, 15% with a hit somewhere; the sample as a whole holds those more often. Rule as the data show it: active = growth inhibition above about 70%; inactive = the rest.

What was measured:
[1] = NCI Yeast Anticancer Drug Screen. Data for the rad50 strain (AID 155);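 also: 0% = growth of vehicle-only cultures of the same strain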; conditions: S. cerevisiae rad50 strain growth inhibition; at 50.0 µM; stronger effect = higher value
Procedure, shortened: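 Genetically altered yeast (DNA repair pathway); compound treatment; growth inhibition vs vehicle ctrl.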

[2] = NCI Yeast Anticancer Drug Screen. Data for the mec2-1 strain (AID 157); conditions: S. cerevisiae mec2-1 strain, at 50.0 µM, stronger effect = higher value
Procedure, shortened: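 Growth inhibition is read against vehicle-treated controls after compound exposure of the mec2-1 yeast strain, which is defective in DNA damage repair or cell cycle control.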

[3] = NCI Yeast Anticancer Drug Screen. Data for the sgs1 mgt1 strain (AID 161);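 also: 0% = growth of cultures given vehicle only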; conditions: S. cerevisiae sgs1 mgt1 strain, at 50.0 µM, stronger effect = higher value
Procedure, shortened: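 Compounds are added to genetically altered yeast, and growth is compared with cultures given vehicle alone to give percent inhibition.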

[4] = NCI Yeast Anticancer Drug Screen. Data for the cln2 rad14 strain (AID 165);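 also: 0% = growth equal to vehicle treated cultures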; conditions: S. cerevisiae cln2 rad14 strain, at 50.0 µM, stronger effect = higher value
Procedure, shortened: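 Growth inhibition, relative to vehicle-treated controls, is the read-out. The test organism is a yeast strain with defined genetic alterations, cln2 rad14.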

[5] = NCI Yeast Anticancer Drug Screen. Data for the bub3 strain (AID 167); conditions: S. cerevisiae bub3 mutant strain, at 50.0 µM, stronger effect = higher value
Procedure, shortened: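 Yeast carrying a defined mutation is treated with each compound, and growth is compared with that of vehicle-exposed cells to give inhibition.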

[6] = NCI Yeast Anticancer Drug Screen. Data for the mlh1 rad18 strain (AID 175); conditions: S. cerevisiae mlh1 rad18 strain growth inhibition; at 50.0 µM; stronger effect = higher value
Procedure, shortened: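 Cells of a genetically altered yeast strain, deficient in DNA damage repair, were treated with compound. Their growth was then compared with that of vehicle-treated cultures to give inhibition.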

Measured: growth inhibition

CS(=O)(=O)c1nsc(N)n1
inactive: [1] -14% | [2] -8.6% | [3] -5.25% | [4] 2.15% | [5] -0.1% | [6] 2.7%

COC(=O)NC1C(=O)CCC(=O)C1C(N)=O (stereo unspecified)
inactive: [1] -23.4% | [2] -7.65% | [3] -17.4% | [4] -17.5% | [5] -0.3% | [6] -12.4%

COc1ccc(NC(=O)C2=C(SC)C(C#N)C(=O)N=C2N)cc1 (stereo unspecified)
inactive: [1] -25.1% | [2] -12.5% | [3] 0.2% | [4] 19.7% | [5] -31.4% | [6] 1.3%

COc1ccc2c(c1)SC1=NNC(=O)CN12
inactive: [1] -21.6% | [2] -27.6% | [3] -9.45% | [4] -39.1% | [5] -12.2% | [6] -22.9%

CN(C)c1ccc(Cc2ccc(N(C)C)c3cccnc23)c2ncccc12
inactive: [1] -5.45% | [2] -9.65% | [3] 13.7% | [4] -13.4% | [5] 12.3% | [6] 1.4%

O=C(O)Cc1ccccc1-c1ccccc1
inactive: [1] -22.2% | [2] -8.15% | [3] -19.2% | [4] 22.4% | [5] -6.2% | [6] -43.2%

CCNC(=O)OC1C=CS(=O)(=O)C1 (stereo unspecified)
inactive: [1] 5.25% | [2] -9.45% | [3] -0.45% | [4] -5.55% | [5] 7.95% | [6] -10.2%

N#CCCNC(CC(=O)O)C(=O)O (stereo unspecified)
inactive: [1] 10.7% | [2] 1.55% | [3] 14.4% | [4] -13.2% | [5] 0.5% | [6] -4.85%

CCSC1C(N=[N+]=[N-])C(CO)OC1n1cnc2c(N)ncnc21 (stereo unspecified)
inactive: [1] 1.3% | [2] -3.2% | [3] 9.3% | [4] 10.9% | [5] -2% | [6] 4.7%

O=[N+]([O-])c1cccc(CO)c1
inactive: [1] -9.75% | [2] 17.1% | [3] -1.15% | [4] 8.6% | [5] -7.35% | [6] -5.7%

OCCN(Cc1ccccn1)Cc1ccccn1
inactive: [1] 14% | [2] -3.7% | [3] 36.2% | [4] 11.2% | [5] 8.4% | [6] 9%

[N-]=[N+]=NCC1OCC(O)C(OCc2ccccc2)C1OCc1ccccc1 (stereo unspecified)
inactive: [1] -8.6% | [2] -10.4% | [3] -3.75% | [4] -11.8% | [5] -10.4% | [6] 3.3%

Nc1ccccc1N/N=C/c1ccccc1
inactive: [1] -4.3% | [2] 15.3% | [3] -15.4% | [4] -37.5% | [5] -15.3% | [6] 5.25%

OC(CNc1ccc(Cl)nn1)c1ccccc1 (stereo unspecified)
inactive: [1] -3.35% | [2] -10.3% | [3] 21% | [4] 13.4% | [5] 9.7% | [6] -15.2%

CC1NC(C)c2ccc3ccccc3c2O1 (stereo unspecified)
inactive: [1] -4.85% | [2] -12.7% | [3] -25.1% | [4] -9.35% | [5] -11.2% | [6] -6.15%

CCOC(=O)C1CCC(=O)C(CC)=C1C (stereo unspecified)
inactive: [1] -6.8% | [2] -40.3% | [3] 8.5% | [4] -1.85% | [5] -6.5% | [6] -6.5%

CC(=O)OCC1OC(n2cc([N+](=O)[O-])c(=O)[nH]c2=O)C(OC(C)=O)C(OC(C)=O)C1OC(C)=O (stereo unspecified)
inactive: [1] -12.8% | [2] 9.9% | [3] -8.65% | [4] -20% | [5] 12.8% | [6] -35.1%

OC(CC(c1ccccc1)c1cccc2ccccc12)(c1ccccc1)c1ccccc1 (stereo unspecified)
inactive: [1] -12.8% | [2] -17.9% | [3] -14.6% | [4] -7.65% | [5] -28.4% | [6] 3.3%

Nc1cc(=O)n(Cc2ccco2)c(=S)[nH]1
inactive: [1] 19.8% | [2] -16.6% | [3] 9.35% | [4] 2.75% | [5] -7.95% | [6] -8%

CCCCNCCS
inactive: [1] 14.1% | [2] -14.6% | [3] 2.7% | [4] 6.9% | [5] -8.55% | [6] 8.5%

CCOC(=O)CCC(NC(=O)N1CCN(c2c(C)nc(C)[nH]c2=O)CC1)C(=O)OCC (stereo unspecified)
inactive: [1] 11.6% | [2] -0.1% | [3] 10.6% | [4] -4.7% | [5] 12.7% | [6] 18.6%

COC(CCCl)c1ccc(C)cc1 (stereo unspecified)
inactive: [1] -9.4% | [2] -66.4% | [3] -24% | [4] 3.8% | [5] -29.9% | [6] 1.8%

CCc1ccccc1-n1[nH]c(C)c(C=N)c1=O
inactive: [1] -8.2% | [2] -18.1% | [3] -18.2% | [4] -14.1% | [5] -16.7% | [6] -8.15%

COc1cc2nccnc2c(N)c1OC
inactive: [1] 14.6% | [2] 7.65% | [3] 7.75% | [4] -1.7% | [5] -0.95% | [6] 19.9%

C1CSC(Sc2nc(SC3=NCCS3)nc(SC3=NCCS3)n2)=N1
inactive: [1] -22% | [2] -10.7% | [3] -10% | [4] -30.3% | [5] -31.2% | [6] -26.4%

CN1C(=O)CNS1(=O)=O
inactive: [1] -1.45% | [2] 9.6% | [3] -4.35% | [4] -11.1% | [5] 4.6% | [6] 7.3%

CC1=C(C(=O)Nc2ccccc2)C(c2ccccc2)C(C(=O)Nc2ccccc2)=C(C)N1
inactive: [1] 4.2% | [2] 2.55% | [3] 14.5% | [4] 18.4% | [5] 0.55% | [6] 22.4%

O=C(c1ccccc1)C1(Br)CCCCC1
inactive: [1] -2.1% | [2] 11.7% | [3] 19.8% | [4] -8.8% | [5] 15% | [6] 15.9%

CCOC(=O)c1ccncc1
inactive: [1] 23.6% | [2] -0.95% | [3] 21.7% | [4] -4.4% | [5] -1.5% | [6] 6.4%

CCOC(=O)/C(C#N)=C/NC(N)=O
inactive: [1] -2.55% | [2] 3.05% | [3] -10.1% | [4] -10% | [5] 1.95% | [6] -12.6%

O=[N+]([O-])c1ccc(NC(c2ccccc2)c2ccc3cccnc3c2O)cc1 (stereo unspecified)
inactive: [1] -6.35% | [2] -20.1% | [3] 0.2% | [4] -15.3% | [5] -2.75% | [6] -10.3%

CCCCCCCN(CCCCCCC)CC(O)c1cc2ccccc2c2cc(Br)ccc12 (stereo unspecified)
inactive: [1] -52.9% | [2] -33% | [3] -41% | [4] -25% | [5] -69.1% | [6] -109%

O=C(CC(c1ccccc1)N1CCCCC1)OCC1CCCO1 (stereo unspecified)
inactive: [1] -0.85% | [2] -13.7% | [3] -4.1% | [4] -44.5% | [5] -1.85% | [6] 14.3%

CCOC(=O)N(CCCl)C(=O)C(C)C
inactive: [1] -21.6% | [2] -39.1% | [3] -10.6% | [4] 24.8% | [5] -25.2% | [6] -11.1%

CC(=O)NCC(=O)c1ccccc1
inactive: [1] 12.5% | [2] -2.4% | [3] 3.75% | [4] -7.1% | [5] -6.35% | [6] 9.5%

Cc1cccc(C)c1NC(=S)N(CCC#N)C1CC(C)CC(C)(C)C1 (stereo unspecified)
inactive: [1] 3.45% | [2] 4.35% | [3] 19.6% | [4] -2.8% | [5] 19.9% | [6] -20%
